This passage reports inhibition results from ChEMBL document CHEMBL1961873, “Compounds: GSK PKIS; Assays: Nanosyn kinase panel” (2012).

Test [1] deals with Sphingosine kinase 1 (Homo sapiens) (UniProt Q9NYA1). The following applies: at 1 µM.
Test [2] addresses T1, Sphingosine kinase 2 (Homo sapiens) (UniProt Q9NRA0).
T1 sequence (whole entry): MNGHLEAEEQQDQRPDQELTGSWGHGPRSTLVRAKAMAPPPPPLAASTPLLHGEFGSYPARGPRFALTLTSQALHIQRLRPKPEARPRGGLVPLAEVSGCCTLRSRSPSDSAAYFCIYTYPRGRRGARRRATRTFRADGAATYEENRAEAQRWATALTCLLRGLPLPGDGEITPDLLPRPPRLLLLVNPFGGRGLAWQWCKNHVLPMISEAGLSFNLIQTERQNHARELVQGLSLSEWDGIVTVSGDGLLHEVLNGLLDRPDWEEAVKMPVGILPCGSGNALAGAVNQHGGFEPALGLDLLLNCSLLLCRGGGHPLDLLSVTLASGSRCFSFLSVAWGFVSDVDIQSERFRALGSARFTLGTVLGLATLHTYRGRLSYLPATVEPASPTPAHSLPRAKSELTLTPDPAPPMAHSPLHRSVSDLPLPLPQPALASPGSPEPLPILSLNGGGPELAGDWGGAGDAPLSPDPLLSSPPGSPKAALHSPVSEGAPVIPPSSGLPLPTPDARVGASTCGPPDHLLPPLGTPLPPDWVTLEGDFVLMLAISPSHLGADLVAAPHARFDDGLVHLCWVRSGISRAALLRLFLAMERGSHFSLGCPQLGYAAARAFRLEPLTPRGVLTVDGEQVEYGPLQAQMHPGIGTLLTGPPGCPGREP
The following applies: at 0.1 µM.

Test [3] deals with T1, Sphingosine kinase 2 (Homo sapiens). The note with it: at 1 µM.
In test [4] the target is Casein kinase II subunit alpha (Homo sapiens) (UniProt P68400). The note with it: at 0.1 µM.
Test [5] shares this target. The note with it: at 1 µM.
For test [6], the target named is T2, Inhibitor of nuclear factor kappa-B kinase subunit alpha (Homo sapiens) (UniProt O15111).
T2 sequence (whole entry): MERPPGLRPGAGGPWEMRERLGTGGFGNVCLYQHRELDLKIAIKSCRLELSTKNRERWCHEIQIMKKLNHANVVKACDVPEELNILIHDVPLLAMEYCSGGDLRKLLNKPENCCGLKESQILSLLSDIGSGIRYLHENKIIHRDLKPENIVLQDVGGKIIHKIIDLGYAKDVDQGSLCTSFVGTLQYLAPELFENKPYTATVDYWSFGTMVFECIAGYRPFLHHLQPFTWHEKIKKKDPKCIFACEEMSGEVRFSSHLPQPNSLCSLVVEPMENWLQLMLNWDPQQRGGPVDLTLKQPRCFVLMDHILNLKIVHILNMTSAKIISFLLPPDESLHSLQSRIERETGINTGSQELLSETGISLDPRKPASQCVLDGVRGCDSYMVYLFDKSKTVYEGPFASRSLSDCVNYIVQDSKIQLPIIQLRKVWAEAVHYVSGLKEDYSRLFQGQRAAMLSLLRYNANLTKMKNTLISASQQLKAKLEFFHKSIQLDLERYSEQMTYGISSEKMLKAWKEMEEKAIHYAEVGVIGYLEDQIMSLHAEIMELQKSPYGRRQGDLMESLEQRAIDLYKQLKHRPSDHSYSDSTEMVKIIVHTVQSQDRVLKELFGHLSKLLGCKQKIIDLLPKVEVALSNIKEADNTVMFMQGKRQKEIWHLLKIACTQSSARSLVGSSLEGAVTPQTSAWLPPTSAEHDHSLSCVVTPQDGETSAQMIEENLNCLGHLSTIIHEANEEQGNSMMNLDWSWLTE
The note with it: at 0.1 µM.

Test [7] has as its target T2, Inhibitor of nuclear factor kappa-B kinase subunit alpha (Homo sapiens). The note with it: at 1 µM.
In test [8] the target is T3, Inhibitor of nuclear factor kappa-B kinase subunit beta (Homo sapiens) (UniProt O14920).
T3 sequence (whole entry): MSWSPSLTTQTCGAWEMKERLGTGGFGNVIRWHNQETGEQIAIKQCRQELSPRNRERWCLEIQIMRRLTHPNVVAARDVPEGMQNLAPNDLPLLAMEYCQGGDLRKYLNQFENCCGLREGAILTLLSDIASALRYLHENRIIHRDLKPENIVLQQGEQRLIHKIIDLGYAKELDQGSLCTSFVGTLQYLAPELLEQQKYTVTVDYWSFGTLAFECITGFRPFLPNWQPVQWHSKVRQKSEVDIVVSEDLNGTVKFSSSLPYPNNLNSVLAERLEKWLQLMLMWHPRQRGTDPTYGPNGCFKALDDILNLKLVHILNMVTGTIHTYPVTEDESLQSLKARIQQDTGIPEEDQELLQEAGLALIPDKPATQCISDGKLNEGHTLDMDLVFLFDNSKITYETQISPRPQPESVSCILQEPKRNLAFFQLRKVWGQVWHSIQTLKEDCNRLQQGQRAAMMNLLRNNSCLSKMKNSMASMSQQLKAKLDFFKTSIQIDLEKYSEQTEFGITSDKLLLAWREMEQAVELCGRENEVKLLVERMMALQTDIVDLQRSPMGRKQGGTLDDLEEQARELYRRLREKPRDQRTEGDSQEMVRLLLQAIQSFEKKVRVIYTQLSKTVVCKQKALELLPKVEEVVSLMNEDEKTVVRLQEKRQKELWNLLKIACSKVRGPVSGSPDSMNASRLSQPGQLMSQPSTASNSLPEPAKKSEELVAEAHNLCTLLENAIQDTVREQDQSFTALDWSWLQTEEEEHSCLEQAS
The following applies: at 0.1 µM.

Test [9] concerns the target T3, Inhibitor of nuclear factor kappa-B kinase subunit beta (Homo sapiens). The note with it: at 1 µM.
Test [10] deals with T4, Inhibitor of nuclear factor kappa-B kinase subunit epsilon (Homo sapiens) (UniProt Q14164).
T4 sequence (whole entry): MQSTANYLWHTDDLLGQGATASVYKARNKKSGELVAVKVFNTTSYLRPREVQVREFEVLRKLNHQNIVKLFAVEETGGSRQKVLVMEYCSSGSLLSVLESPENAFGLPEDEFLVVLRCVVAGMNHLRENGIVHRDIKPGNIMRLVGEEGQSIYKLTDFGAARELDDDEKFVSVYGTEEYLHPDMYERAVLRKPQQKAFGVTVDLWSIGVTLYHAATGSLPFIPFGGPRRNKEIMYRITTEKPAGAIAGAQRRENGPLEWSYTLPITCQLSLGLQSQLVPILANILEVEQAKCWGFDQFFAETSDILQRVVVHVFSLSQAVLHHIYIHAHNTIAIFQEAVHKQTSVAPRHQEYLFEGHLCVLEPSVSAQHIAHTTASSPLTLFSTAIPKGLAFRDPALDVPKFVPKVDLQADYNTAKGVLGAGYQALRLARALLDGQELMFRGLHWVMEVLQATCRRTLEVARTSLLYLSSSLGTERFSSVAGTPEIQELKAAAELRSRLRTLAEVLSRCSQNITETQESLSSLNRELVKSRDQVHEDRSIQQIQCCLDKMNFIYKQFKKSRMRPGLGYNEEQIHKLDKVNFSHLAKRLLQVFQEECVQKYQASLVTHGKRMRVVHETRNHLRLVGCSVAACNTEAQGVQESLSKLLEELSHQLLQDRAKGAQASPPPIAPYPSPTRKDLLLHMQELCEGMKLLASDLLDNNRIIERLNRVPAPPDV
The note with it: at 0.1 µM.

For test [11], the target named is T4, Inhibitor of nuclear factor kappa-B kinase subunit epsilon (Homo sapiens). The note with it: at 1 µM.
The target in test [12] is T5, Serine/threonine-protein kinase Nek1 (Homo sapiens) (UniProt Q96PY6).
T5 sequence (whole entry): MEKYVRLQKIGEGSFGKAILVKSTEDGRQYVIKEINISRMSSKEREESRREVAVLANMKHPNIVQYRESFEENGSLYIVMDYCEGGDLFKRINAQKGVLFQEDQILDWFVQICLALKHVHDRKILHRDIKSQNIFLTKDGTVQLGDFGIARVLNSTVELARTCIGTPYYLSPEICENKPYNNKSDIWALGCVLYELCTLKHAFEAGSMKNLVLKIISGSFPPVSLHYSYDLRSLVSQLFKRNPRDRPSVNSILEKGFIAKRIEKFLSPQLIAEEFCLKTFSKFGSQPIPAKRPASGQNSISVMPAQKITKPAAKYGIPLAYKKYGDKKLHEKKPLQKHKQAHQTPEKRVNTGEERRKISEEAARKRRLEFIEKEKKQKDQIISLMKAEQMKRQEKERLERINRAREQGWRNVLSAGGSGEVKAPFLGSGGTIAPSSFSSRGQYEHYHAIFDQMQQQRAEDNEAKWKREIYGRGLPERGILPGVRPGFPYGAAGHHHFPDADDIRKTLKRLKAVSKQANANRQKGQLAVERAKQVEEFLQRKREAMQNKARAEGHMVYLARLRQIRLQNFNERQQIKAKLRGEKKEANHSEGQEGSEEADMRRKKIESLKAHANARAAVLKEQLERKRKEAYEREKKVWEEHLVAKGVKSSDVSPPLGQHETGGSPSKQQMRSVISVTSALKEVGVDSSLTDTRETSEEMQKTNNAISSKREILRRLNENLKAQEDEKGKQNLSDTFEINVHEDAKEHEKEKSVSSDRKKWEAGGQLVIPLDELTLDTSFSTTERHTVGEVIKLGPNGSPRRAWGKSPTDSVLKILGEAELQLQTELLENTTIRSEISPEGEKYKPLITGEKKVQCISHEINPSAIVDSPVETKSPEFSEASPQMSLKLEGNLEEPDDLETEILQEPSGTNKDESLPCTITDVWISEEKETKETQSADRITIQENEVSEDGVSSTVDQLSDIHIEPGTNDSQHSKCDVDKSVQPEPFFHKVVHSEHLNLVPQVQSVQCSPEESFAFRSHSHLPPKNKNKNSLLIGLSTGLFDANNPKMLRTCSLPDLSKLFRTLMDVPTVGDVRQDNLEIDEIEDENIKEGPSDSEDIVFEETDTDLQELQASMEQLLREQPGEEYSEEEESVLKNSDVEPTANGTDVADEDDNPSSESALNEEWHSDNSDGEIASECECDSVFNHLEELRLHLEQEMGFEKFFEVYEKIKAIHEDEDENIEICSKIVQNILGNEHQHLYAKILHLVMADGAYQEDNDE
The note with it: at 0.1 µM.

Test [13] addresses T5, Serine/threonine-protein kinase Nek1 (Homo sapiens). The following applies: at 1 µM.
In test [14] the target is T6, Serine/threonine-protein kinase Nek2 (Homo sapiens) (UniProt P51955).
T6 sequence (whole entry): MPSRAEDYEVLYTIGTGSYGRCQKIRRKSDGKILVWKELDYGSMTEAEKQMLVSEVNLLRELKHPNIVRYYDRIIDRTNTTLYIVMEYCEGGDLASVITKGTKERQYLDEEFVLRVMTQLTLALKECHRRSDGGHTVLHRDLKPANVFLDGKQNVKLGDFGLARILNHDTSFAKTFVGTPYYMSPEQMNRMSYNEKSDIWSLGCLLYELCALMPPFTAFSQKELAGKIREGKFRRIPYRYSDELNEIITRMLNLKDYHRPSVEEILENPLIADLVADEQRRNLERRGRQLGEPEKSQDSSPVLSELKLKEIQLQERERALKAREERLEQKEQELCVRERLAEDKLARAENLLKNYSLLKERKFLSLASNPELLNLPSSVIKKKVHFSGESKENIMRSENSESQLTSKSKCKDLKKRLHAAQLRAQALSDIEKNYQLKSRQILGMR
The note with it: at 0.1 µM.

Test [15] addresses T6, Serine/threonine-protein kinase Nek2 (Homo sapiens). The following applies: at 1 µM.
Test [16] concerns the target Serine/threonine-protein kinase Nek6 (Homo sapiens) (UniProt Q9HC98). The note with it: at 0.1 µM.
Test [17] shares this target. The note with it: at 1 µM.
In test [18] the target is Serine/threonine-protein kinase Nek7 (Homo sapiens) (UniProt Q8TDX7). The note with it: at 0.1 µM.
Test [19] has the same target. The note with it: at 1 µM.
The target in test [20] is T7, Serine/threonine-protein kinase Nek9 (Homo sapiens) (UniProt Q8TD19).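 Further: reported value is the mean percent inhibition of NEK9.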
T7 sequence (whole entry): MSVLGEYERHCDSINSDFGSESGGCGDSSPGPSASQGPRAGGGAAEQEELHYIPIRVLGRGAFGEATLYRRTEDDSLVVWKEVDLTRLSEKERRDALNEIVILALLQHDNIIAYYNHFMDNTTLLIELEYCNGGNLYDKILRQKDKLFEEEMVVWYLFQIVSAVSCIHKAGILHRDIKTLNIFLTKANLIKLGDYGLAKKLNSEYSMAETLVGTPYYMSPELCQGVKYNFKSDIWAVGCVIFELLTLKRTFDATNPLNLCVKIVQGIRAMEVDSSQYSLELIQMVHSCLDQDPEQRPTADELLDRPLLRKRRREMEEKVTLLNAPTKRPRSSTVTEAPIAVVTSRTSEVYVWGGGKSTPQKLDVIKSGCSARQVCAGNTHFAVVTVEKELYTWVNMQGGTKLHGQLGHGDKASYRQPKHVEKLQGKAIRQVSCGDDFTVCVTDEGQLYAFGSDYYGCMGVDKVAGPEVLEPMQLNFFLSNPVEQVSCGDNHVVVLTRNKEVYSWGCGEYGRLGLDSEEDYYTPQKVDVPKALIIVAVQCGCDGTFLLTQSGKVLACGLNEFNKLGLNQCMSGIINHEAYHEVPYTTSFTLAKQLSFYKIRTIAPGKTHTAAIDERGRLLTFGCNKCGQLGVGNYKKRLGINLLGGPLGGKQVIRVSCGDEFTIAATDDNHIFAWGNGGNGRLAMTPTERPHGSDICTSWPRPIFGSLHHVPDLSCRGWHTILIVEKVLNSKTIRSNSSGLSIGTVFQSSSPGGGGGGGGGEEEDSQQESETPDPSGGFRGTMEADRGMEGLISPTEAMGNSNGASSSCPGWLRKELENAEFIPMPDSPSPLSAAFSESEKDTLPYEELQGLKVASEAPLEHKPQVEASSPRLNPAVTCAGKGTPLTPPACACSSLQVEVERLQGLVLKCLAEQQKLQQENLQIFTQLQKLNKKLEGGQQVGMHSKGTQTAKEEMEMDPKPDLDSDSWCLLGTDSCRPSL
The note with it: at 0.1 µM.

Values joined by “and” are separate entries in the source; they are usually repeats but may differ in a detail not shown here. Equal entries are not always repeated.

Sequence of Serine/threonine-protein kinase Nek6 (Homo sapiens) (Q9HC98 whole entry): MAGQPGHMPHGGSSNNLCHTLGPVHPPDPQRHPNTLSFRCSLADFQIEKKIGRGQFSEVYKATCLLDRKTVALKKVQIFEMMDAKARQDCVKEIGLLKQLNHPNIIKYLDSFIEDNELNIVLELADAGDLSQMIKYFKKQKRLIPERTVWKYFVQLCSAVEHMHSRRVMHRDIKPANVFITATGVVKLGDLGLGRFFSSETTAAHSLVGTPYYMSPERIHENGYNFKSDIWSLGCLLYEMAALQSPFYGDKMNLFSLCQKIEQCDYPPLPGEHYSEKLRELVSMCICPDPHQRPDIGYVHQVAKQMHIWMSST
Sequence of Casein kinase II subunit alpha (Homo sapiens) (P68400 whole entry, looked up): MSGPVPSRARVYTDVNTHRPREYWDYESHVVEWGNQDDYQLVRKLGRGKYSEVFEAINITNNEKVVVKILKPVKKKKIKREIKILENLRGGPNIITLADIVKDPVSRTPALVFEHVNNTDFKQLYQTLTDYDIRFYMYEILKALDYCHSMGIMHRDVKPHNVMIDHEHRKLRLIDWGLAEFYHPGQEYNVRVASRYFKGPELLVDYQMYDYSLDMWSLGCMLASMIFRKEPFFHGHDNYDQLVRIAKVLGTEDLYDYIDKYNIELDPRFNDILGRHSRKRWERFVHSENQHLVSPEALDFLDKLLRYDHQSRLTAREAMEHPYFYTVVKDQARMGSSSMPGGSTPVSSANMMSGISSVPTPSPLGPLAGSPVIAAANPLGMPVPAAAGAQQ
Sequence of Serine/threonine-protein kinase Nek7 (Homo sapiens) (Q8TDX7 whole entry, looked up): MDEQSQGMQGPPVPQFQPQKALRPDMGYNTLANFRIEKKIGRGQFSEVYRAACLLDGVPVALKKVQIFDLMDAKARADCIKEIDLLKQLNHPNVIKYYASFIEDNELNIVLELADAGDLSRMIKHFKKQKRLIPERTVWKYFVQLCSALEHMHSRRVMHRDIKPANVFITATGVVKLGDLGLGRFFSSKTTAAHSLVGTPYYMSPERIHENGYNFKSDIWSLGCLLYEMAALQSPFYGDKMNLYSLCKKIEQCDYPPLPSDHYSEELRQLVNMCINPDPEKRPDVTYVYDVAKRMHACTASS
Sequence of Sphingosine kinase 1 (Homo sapiens) (Q9NYA1 whole entry): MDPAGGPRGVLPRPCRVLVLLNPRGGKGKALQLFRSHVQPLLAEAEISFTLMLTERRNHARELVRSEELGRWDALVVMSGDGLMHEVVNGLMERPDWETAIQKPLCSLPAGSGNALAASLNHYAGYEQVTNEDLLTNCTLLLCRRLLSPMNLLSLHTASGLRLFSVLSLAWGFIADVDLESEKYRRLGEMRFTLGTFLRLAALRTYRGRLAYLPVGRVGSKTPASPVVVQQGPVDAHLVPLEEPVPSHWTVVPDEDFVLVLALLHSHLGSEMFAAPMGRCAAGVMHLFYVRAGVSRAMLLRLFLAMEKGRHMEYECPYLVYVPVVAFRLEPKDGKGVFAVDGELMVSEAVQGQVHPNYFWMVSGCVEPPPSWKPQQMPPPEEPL

As a reminder, the inhibition is the relative decrease from the control value, in per cent. Turning to `CN1CCN(Cc2ccc(-c3cc4ncnc(Nc5ccc(OCc6cccc(F)c6)c(Cl)c5)c4s3)o2)CC1`, the inhibition in test [1] is 3.16% and -4.57%; in [2] it was 0.42% and -0.46%; in [3], 2.36% and -0.62%; in test [4], 12.7% and 7.35%; in [5], 3.7% and 10.5%; in test [6], 4.53% and 11.4%. Moreover, the inhibition is 2.93% and 6.95% in test [7]; 2.82% and 5.97% in [8]; 3.27% and 6.18% in test [9]; 3.75% and 4.88% in [10]; 4.6% and 4.24% in [11]; 1.24% and 3.95% in test [12]. The inhibition in test [13] was 2.68% and 4.85%; in test [14], 3.46% and 4.63%; in test [15], 2.94% and 4.7%; in test [16], -1.83% and 5.78%; in test [17] it was 0.03% and 5.91%; in test [18], 2.08% and 6.06%. The inhibition in test [19] was 5.67% and 4.39%; in test [20], -2.04% and 6.24%.
